This note sets out measurements from PubChem BioAssay (NCI).

The structures appear in SMILES notation. The panel holds about 83,000 compounds, 20% with a hit somewhere; the sample as a whole holds those more often.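 Note: values are percent growth. 100 is the growth of untreated cells, values between 100 and 0 indicate rising inhibition; between -100 and 0 indicates cell death.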 The source made the active and inactive calls. Rule for the calls: active = growth percent below 10; inactive = the rest.

For one assay, the system named is OVCAR-5 ovarian. Description: NCI-60 one-dose screen, 48 h (100 = growth as untreated, 0 = no growth, -100 = all killed). To be noted: 10 µM unless noted.
Turning to `COC(=O)[C@]12CC[C@@H](C)[C@H](C)[C@@H]1C1=CC[C@@H]3[C@@]4(C)C(C=O)=C[C@@](C)(COC(=O)c5ccco5)[C@@H]4C(=O)C[C@@]3(C)[C@]1(C)CC2`, the growth was 59.4% (inactive).

Consider `COc1cccc(C(=O)NCCNc2cc(-c3cn(-c4ccccc4)nc3-c3cccc(OC)c3)ccn2)c1`, for which the growth is 91.7% (inactive). The same measure, in the same setting: for `COC(=O)[C@]12CC[C@@H](C)[C@H](C)[C@@H]1C1=CC[C@@H]3[C@@]4(C)C(C=O)=C[C@@](C)(COC(=O)c5ccco5)C4=CC[C@@]3(C)[C@]1(C)CC2` the value was 8.46% (active); for `CC(CCc1ccc(Cl)c(Cl)c1)NCc1ccc(C(C)(C)C)cc1` (stereo not given), 91.3% (inactive). In the case of `Cc1ccc2nc3ccccc3c(NCc3ccccc3)c2c1`, the growth is 40.4% (inactive). Consider `COc1cc(-c2nc(N3CCN(C)CC3)c3ccccc3n2)cc(OC)c1OC`, for which the growth was 88.5% (inactive). For `CCn1c(C)nc2cc(C(N)=O)ccc21`, the growth was 92.6% (inactive). Still for that read-out and setting: for `CN(C)CC1C(=O)O[C@H]2[C@H]1CC/C(COC(=O)c1cc3ccccc3[nH]1)=C\CC[C@@]1(C)O[C@@H]21` (stereo not given in full) the value was -5.25% (active); for `CN1CCN(CCCOc2ccc3nc(Nc4ccc(F)c(F)c4)ccc3c2)CC1`, 41% (inactive).

For `COc1cccc(-c2nn(-c3ccccc3)cc2-c2ccnc(NCCCNC(=O)c3cccc(C(F)(F)F)c3)c2)c1`, the growth is 71.6% (inactive). In the case of `COc1ccc(-c2cc(-c3cc(OC)ccc3OC)nc(SCC(=O)c3ccccc3)c2C#N)cc1`, the growth was 103% (inactive).

`Cc1ccc(Cl)c(NS(=O)(=O)c2ccc(-c3cnc(C4CC4)o3)cc2)c1`: the growth is 26.4% (inactive). `COc1cccc(-c2nn(-c3ccccc3)cc2-c2ccnc(NCCNC(=O)c3ccccc3)c2)c1`: the growth was 102% (inactive).

With `Cc1cc(N2CCCC2)nc(NCc2cc(Nc3ccnc4cc(Cl)ccc34)ccc2F)n1`, the growth was -11.8% (active).

`COc1cccc(-c2nn(-c3ccccc3)cc2-c2ccnc(NCCNC(=O)Nc3ccccc3)c2)c1`: the growth was 92.4% (inactive).

As to `CC(C)CCC[C@@H](C)[C@H]1CC[C@H]2[C@@H](Nc3ccc(O)cc3)CCC[C@]12C`, the growth is 114% (inactive).

For `COc1cc(-c2nn(-c3ccccc3)cc2-c2ccnc(NCCNS(=O)(=O)c3ccc(Cl)cc3)n2)ccc1Cl`, the growth is 68.8% (inactive). On the same count and under the same terms, for `CCCCn1c(=O)c2c(nc3n2CCCN3CCc2ccc(OCC(=O)NCCN(CC)CC)cc2)n(CCCC)c1=O` the value was 94% (inactive); for `COC(=O)CCC1=C(C)C2=NC1=CC1=NC(=CC3=NC(=Cc4[nH]c(/c(=C(/C)O)c4C)=C2)C(C(C)=O)=C3C)C(C)=C1CCC(=O)OC`, 111% (inactive); for `N[C@@H](CCCCNCC(=O)O)C(=O)O`, 102% (inactive). Consider `O=C(c1ccc(Nc2nccc(NCCCCNc3ccnc4cc(Cl)ccc34)n2)cc1)N1CCCCC1`, for which the growth is 91.9% (inactive). Regarding `Cc1ccc(NCCN(C)C)c2c(=O)c3ccccc3sc12`, the growth was 62% (inactive). In the case of `Cc1cc(NCCCCNc2ccnc3cc(Cl)ccc23)nc(Nc2ccc(C(=O)N3CCCC3)cc2)n1`, the growth is 108% (inactive). For the molecule `CC(C)(C)n1cc(-c2ccnc(NCCCNS(=O)(=O)c3ccccc3)c2)c(-c2ccccc2)n1`, the growth was 94% (inactive).

`Fc1ccc(CNc2c3ccccc3nc3ccccc23)cc1F`: the growth was 44.6% (inactive). On the same count and under the same terms, to `c1c[nH]c(CNC2CCCCC2)c1` belongs 101% (inactive). As for `COc1cccc(-c2nn(-c3ccccc3)cc2-c2ccnc(NCCNC(=O)Nc3cccc(C(F)(F)F)c3)c2)c1`, the growth was 58.4% (inactive). On to `O=C(NCCCNc1cc(-c2cn(-c3ccccc3)nc2-c2cccc(O)c2)ccn1)c1ccc(F)cc1`, for which the growth is 58% (inactive). The same measure, in the same setting: to `Cc1cc(NCc2cc(Nc3ccnc4cc(Cl)ccc34)ccc2F)nc(Cl)n1` belongs 74.2% (inactive). The same measure, in the same setting: for `Cc1cc(Cl)nc(NCc2cc(Nc3ccnc4cc(Cl)ccc34)ccc2F)n1` the value was 107% (inactive); for `COc1ccc(-c2ccc3c(c2)sc2nc(-c4ccc(F)cc4)cn23)cc1`, 70.7% (inactive). `FC(F)(F)c1cc(Nc2ccc3cc(OCCCN4CCOCC4)ccc3n2)ccc1Cl`: the growth was 59.1% (inactive). Take `COC(=O)[C@]12CC[C@@H](C)[C@H](C)[C@@H]1C1=CC[C@@H]3[C@@]4(C)C(C=O)=C[C@@](C)(COC(C)=O)C4=CC[C@@]3(C)[C@]1(C)CC2`: the growth is 12.9% (inactive).

A further assay deals with OVCAR-4 ovarian. Described as above. The note with it: 10 µM unless noted.
For `COC(=O)[C@]12CC[C@@H](C)[C@H](C)[C@@H]1C1=CC[C@@H]3[C@@]4(C)C(C=O)=C[C@@](C)(COC(=O)c5ccco5)[C@@H]4C(=O)C[C@@]3(C)[C@]1(C)CC2`, the growth is 29.8% (inactive). As to `COc1cccc(C(=O)NCCNc2cc(-c3cn(-c4ccccc4)nc3-c3cccc(OC)c3)ccn2)c1`, the growth is 49.6% (inactive). For the molecule `O=C(O)C1CCC(=O)N1C(=O)OCc1ccccc1` (stereo not given), the growth was 101% (inactive). `Cc1cc(NCc2cc(Nc3ccnc4cc(Cl)ccc34)ccc2F)nc(N2CCCC2)n1`: the growth is -0.25% (active). In the case of `COC(=O)[C@]12CC[C@@H](C)[C@H](C)[C@@H]1C1=CC[C@@H]3[C@@]4(C)C(C=O)=C[C@@](C)(COC(=O)c5ccco5)C4=CC[C@@]3(C)[C@]1(C)CC2`, the growth was 18.6% (inactive).

Take `CC(CCc1ccc(Cl)c(Cl)c1)NCc1ccc(C(C)(C)C)cc1` (stereo not given): the growth was 88.1% (inactive). As to `Cc1ccc2nc3ccccc3c(NCc3ccccc3)c2c1`, the growth is 32.8% (inactive). With `COc1cc(-c2nc(N3CCN(C)CC3)c3ccccc3n2)cc(OC)c1OC`, the growth was 55.9% (inactive). Take `CCn1c(C)nc2cc(C(N)=O)ccc21`: the growth was 98.2% (inactive). The same measure, in the same setting: for `CN(C)CC1C(=O)O[C@H]2[C@H]1CC/C(COC(=O)c1cc3ccccc3[nH]1)=C\CC[C@@]1(C)O[C@@H]21` (stereo not given in full) the value was -9.35% (active). Regarding `CN1CCN(CCCOc2ccc3nc(Nc4ccc(F)c(F)c4)ccc3c2)CC1`, the growth was 51.2% (inactive). On to `COc1cccc(-c2nn(-c3ccccc3)cc2-c2ccnc(NCCCNC(=O)c3cccc(C(F)(F)F)c3)c2)c1`, for which the growth is 31.3% (inactive). For `COc1ccc(-c2cc(-c3cc(OC)ccc3OC)nc(SCC(=O)c3ccccc3)c2C#N)cc1`, the growth was 91.8% (inactive). Consider `Cc1ccc(Cl)c(NS(=O)(=O)c2ccc(-c3cnc(C4CC4)o3)cc2)c1`, for which the growth is 48.3% (inactive).

For the molecule `COc1cccc(-c2nn(-c3ccccc3)cc2-c2ccnc(NCCNC(=O)c3ccccc3)c2)c1`, the growth is 53.7% (inactive).

As for `Cc1cc(N2CCCC2)nc(NCc2cc(Nc3ccnc4cc(Cl)ccc34)ccc2F)n1`, the growth was -14.9% (active). Take `COc1cccc(-c2nn(-c3ccccc3)cc2-c2ccnc(NCCNC(=O)Nc3ccccc3)c2)c1`: the growth is 53.9% (inactive). As for `CC(C)CCC[C@@H](C)[C@H]1CC[C@H]2[C@@H](Nc3ccc(O)cc3)CCC[C@]12C`, the growth is -73.1% (active).

As for `COc1cc(-c2nn(-c3ccccc3)cc2-c2ccnc(NCCNS(=O)(=O)c3ccc(Cl)cc3)n2)ccc1Cl`, the growth is 38.3% (inactive).

As to `CCCCn1c(=O)c2c(nc3n2CCCN3CCc2ccc(OCC(=O)NCCN(CC)CC)cc2)n(CCCC)c1=O`, the growth is 52.3% (inactive). As to `COC(=O)CCC1=C(C)C2=NC1=CC1=NC(=CC3=NC(=Cc4[nH]c(/c(=C(/C)O)c4C)=C2)C(C(C)=O)=C3C)C(C)=C1CCC(=O)OC`, the growth is 107% (inactive).

In the case of `N[C@@H](CCCCNCC(=O)O)C(=O)O`, the growth was 101% (inactive). Regarding `O=C(c1ccc(Nc2nccc(NCCCCNc3ccnc4cc(Cl)ccc34)n2)cc1)N1CCCCC1`, the growth is 49% (inactive).

With `Cc1ccc(NCCN(C)C)c2c(=O)c3ccccc3sc12`, the growth is 42.4% (inactive). Regarding `Cc1cc(NCCCCNc2ccnc3cc(Cl)ccc23)nc(Nc2ccc(C(=O)N3CCCC3)cc2)n1`, the growth is 48.4% (inactive).

As to `CC(C)(C)n1cc(-c2ccnc(NCCCNS(=O)(=O)c3ccccc3)c2)c(-c2ccccc2)n1`, the growth was 70.4% (inactive). On the same count and under the same terms, for `Fc1ccc(CNc2c3ccccc3nc3ccccc23)cc1F` the value was 35.4% (inactive); for `c1c[nH]c(CNC2CCCCC2)c1`, 111% (inactive); for `COc1cccc(-c2nn(-c3ccccc3)cc2-c2ccnc(NCCNC(=O)Nc3cccc(C(F)(F)F)c3)c2)c1`, 46.5% (inactive).

As for `O=C(NCCCNc1cc(-c2cn(-c3ccccc3)nc2-c2cccc(O)c2)ccn1)c1ccc(F)cc1`, the growth was 39.8% (inactive). For `Cc1cc(NCc2cc(Nc3ccnc4cc(Cl)ccc34)ccc2F)nc(Cl)n1`, the growth was 34% (inactive). Same read-out and setting: for `NC(=O)c1ccc[n+](Cc2ccc(Cl)cc2Cl)c1` the value was 109% (inactive). `Cc1cc(Cl)nc(NCc2cc(Nc3ccnc4cc(Cl)ccc34)ccc2F)n1`: the growth is 9.24% (active). In the case of `COc1ccc(-c2ccc3c(c2)sc2nc(-c4ccc(F)cc4)cn23)cc1`, the growth is 73.6% (inactive).

`O=C(NCCCNc1cc(-c2cn(-c3ccccc3)nc2-c2cccc(O)c2)ccn1)c1ccccc1`: the growth was 38.1% (inactive).

In the case of `FC(F)(F)c1cc(Nc2ccc3cc(OCCCN4CCOCC4)ccc3n2)ccc1Cl`, the growth is 48.6% (inactive). With `COC(=O)[C@]12CC[C@@H](C)[C@H](C)[C@@H]1C1=CC[C@@H]3[C@@]4(C)C(C=O)=C[C@@](C)(COC(C)=O)C4=CC[C@@]3(C)[C@]1(C)CC2`, the growth was 17% (inactive).
